Pf growth 48h = P. falciparum growth inhibition at 48 hours (one generation); P. falciparum luciferase growth in erythrocytes, 48 h; Potency, µM (highest dose often 28.7 µM), without a hit: at the top dose activity change, negative = inhibition, most hits filed as inhibitors; 5.9% of 310,000 active; AID 504832
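Luciferase-expressing P. falciparum in infected erythrocytes (2% hematocrit, 0.1% parasitemia final) in RPMI 1640/0.5% Albumax were exposed to compound for 48 hours at 37 C, 5% CO2; growth read as luminescence.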
Pf growth 96h = P. falciparum growth inhibition at 96 hour, primary screen for plastid delayed-death inhibitors; 6.9% of 320,000 active; P. falciparum luciferase reporter growth, 96 h; Potency, µM (titrated, usually from 28.7 µM), for inactives: at the highest dose activity change, negative = inhibition, hits mostly inhibitors
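Infected RBCs, 2% Hct / 0.05% parasitemia final; luciferase-reporter P. falciparum; cpd 96 h, 37 C, 5% CO2; luciferase detection reagent; luminescence.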
HCV inh = inhibitors of hepatitis C virus infection. 3.4% of 340,000 active. Potency, µM (series often up to 41.8 µM), for the others: top-dose activity change, negative = inhibition, hits mostly inhibitors. Huh7.5.1 HCVcc-Cre infection, luciferase reporter, 44 h
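1,000 cells/well; 4 h culture; + compound; + HCVcc-Cre (~0.5 moi); 44 h; luciferase substrate, RT 15 min; read 15 sec.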
AMA1-RON2 inh = AMA1-RON2 (P. falciparum) interaction inhibition; AlphaScreen AMA1-biotinylated RON2 peptide binding; Potency, µM (titrated, usually from 58.2 µM), without a hit: at the top dose activity change, negative = inhibition, most hits filed as inhibitors; 0.2% of 360,000 active; AID 720542;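 also: 0% = vehicle wells and -100% = peptide control; nearly all actives have a fitted effect of over 45% in size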
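AMA1 (3D7) with his tag at 25 nM final met compounds first, then biotinylated RON2 peptide at 25 nM; detection used donor plus acceptor beads, 10 µg/mL apiece, read by AlphaScreen after 30 min at room temperature.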
Starred values were filed as active, the others as inactive; ! = not active in a repeat; [ ] = another dose, or the depositor's remark. Rows were chosen to be rich in hits. Some 11% of all compounds tested hit in one or more screens of this group. Calls follow the shape of the dose curve; as a rule, active = well fitted curve in the direction sought with a large enough effect; inconclusive = small, poorly fitted or top-dose-only effect, or another doubt; inactive = no such curve, though single readings can be large; an effect the other way counts as inactive or inconclusive. Unless noted, % is scaled to controls: 0 for no effect and ±100 for the full control effect; potency is read from the fitted curve at half-maximal effect.

For c1ccc(CN2CCN(c3ncccn3)CC2)cc1 the results were Pf growth 48h -19.9%, Pf growth 96h 3.4%, HCV inh 9.9% and AMA1-RON2 inh 4.9%.
For Cc1ccc(-c2nc3c(c(=O)[nH]c(=O)n3Cc3ccccc3)n2Cc2ccccc2)o1 the results were Pf growth 48h 5.86µM*, Pf growth 96h inconclusive, HCV inh inconclusive and AMA1-RON2 inh 5.8%.
For Cc1ccc(-n2cc(CN3CCC(O)(c4ccccn4)CC3)c(-c3ccc(F)cc3)n2)cc1 the results were Pf growth 48h 4.65µM*, Pf growth 96h 2.33µM*, HCV inh inconclusive and AMA1-RON2 inh -4.4%.
CC(C)(C)c1ccc(C(=O)N2CCC2(C)C(=O)NS(=O)(=O)c2ccccc2Cl)cc1 (stereo not given) was read as AMA1-RON2 inh -0.9%.
Screening CCOCCCNCc1cccc(OCc2ccc(F)cc2)c1 returned Pf growth 48h inconclusive, Pf growth 96h 11.7µM*, HCV inh inconclusive and AMA1-RON2 inh -13.6%.
COCCNC(=O)C1(C)CCCN(CCS(=O)(=O)c2ccc(C)cc2)C1 (stereo not given) was read as AMA1-RON2 inh -1.0%.
Cc1noc(C)c1COc1ccccc1C(=O)N1CCN(S(=O)(=O)c2ccc(C(C)C)cc2)CC1 was read as AMA1-RON2 inh -4.5%.
Screening CCc1cc(=O)oc2c3c(cc(OCC(=O)NC4CC4)c12)OC(C)(C)CC3 returned Pf growth 48h inconclusive, Pf growth 96h 4.15µM*, HCV inh 0.794µM* and AMA1-RON2 inh 7.6%.
`CCOc1cc2c3c(c1)C1(C(=O)N3C(C)(C)C=C2C)C(C#N)=C(N)Oc2cc(O)ccc21` (stereo not given) gave Pf growth 48h 4.65µM*, HCV inh inconclusive and AMA1-RON2 inh -2.0%.
CCOC(=O)C(C)c1c(C(=O)c2ccc(C)nc2)c2ccccc2n1C (stereo not given) was read as Pf growth 48h 3.7µM* and Pf growth 96h 4.65µM*.
CC(=O)NC(Cc1c[nH]c2ccccc12)C(=O)OCC(=O)N1CCN(S(=O)(=O)c2ccc(Cl)cc2)CC1 (stereo not given) was read as HCV inh 8.1% and AMA1-RON2 inh -3.8%.
For COc1ccc(OC)c(NC(=O)CS(=O)(=O)c2cn(CC(=O)N3CCOCC3)c3ccccc23)c1 the results were Pf growth 48h inconclusive, Pf growth 96h inconclusive, HCV inh 4.7% and AMA1-RON2 inh 1.7%.
`CC(C)(C)C(=O)Nc1ccc(C(=O)NNC(=O)Cc2ccccc2)cc1` gave Pf growth 48h 20.9%, Pf growth 96h 2.94µM*, HCV inh 7.2% and AMA1-RON2 inh 11.2%.
`O=C(c1cccn2c(=O)c3ccc(Cl)cc3nc12)N1CCN(Cc2ccc3c(c2)OCO3)CC1` gave Pf growth 48h 0.4%, Pf growth 96h 7.38µM*, HCV inh -10.4% and AMA1-RON2 inh -2.0%.
For O=C(Nc1ccc(S(=O)(=O)Nc2ccc(Cl)cc2)cc1)C1CCCO1 (stereo not given) the results were Pf growth 48h -2.8%, HCV inh 22.4µM* and AMA1-RON2 inh 2.1%.
O=C(Cc1cc(=O)[nH][nH]1)N/N=C/C(Cl)=C/c1ccccc1 was read as Pf growth 48h 1.17µM*!, Pf growth 96h 62.1%, HCV inh 16.7% and AMA1-RON2 inh 9.8%.
Screening OCC[C@H]1C[C@@H](O)[C@H](O)[C@]2(Cc3ccccc3CCO2)O1 returned Pf growth 48h -21.1%, Pf growth 96h 64.6%, HCV inh 14.3% and AMA1-RON2 inh -1.3%.
Screening Cc1cc(C(=O)NC(Cc2c[nH]c3ccccc23)C(=O)O)c(C)o1 (stereo not given) returned Pf growth 48h -2.5%, Pf growth 96h inconclusive, HCV inh -5.2% and AMA1-RON2 inh 1.5%.
`CC1(C(=O)NCC2CCCCC2)CCN1CCc1ccccc1` (stereo not given) gave AMA1-RON2 inh -7.1%.
CC(C)(C)N1C(=O)[C@H]2[C@@H](c3ccc(Br)cc3)N3C(=O)N(c4cccc(Cl)c4)C(=O)[C@@]3(Cc3ccccc3)[C@H]2C1=O was read as Pf growth 48h 3.29µM*, Pf growth 96h 4.65µM*, HCV inh 2.5% and AMA1-RON2 inh 8.0%.
Screening Cc1ccc(NC(=O)CSc2ccc3nnc(CCNC(=O)c4ccccc4)n3n2)c(C)c1 returned Pf growth 48h inconclusive, Pf growth 96h inconclusive, HCV inh 5.5% and AMA1-RON2 inh -24.5%.
`CC1=Nc2nc(N3CCCCC3)c(C#N)c3c4c(nc(c23)N1)N(c1ccc(C(C)C)cc1)C(=O)C4` gave Pf growth 48h inconclusive, Pf growth 96h 1.17µM*, HCV inh -16.3% and AMA1-RON2 inh 4.2%[11.6 µM].
